The list is not random: actives were taken first. Their share in the collection is about 19%.
HT1080 IDH1KD tx = toxicity to HT-1080 IDH1 knockdown cells (counter line); Potency, µM (titrated, usually from 46.1 µM), hits mostly cytotoxic; HT-1080 IDH1 knockdown viability, ATP luminescence, 48 h; 360,000 compounds, 2% hits
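Using the IDH1-knockdown HT-1080 line run in the same batch and compound series as the NT line, viability after 48 h at 37 °C was determined by CellTiter-Glo luminescence and expressed as % activity.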
IL1B secr inh = inhibitors of inflammasome signaling (IL-1 beta secretion). THP-1 LPS/ATP IL-1B secretion, AlphaLISA, 16 h; active compounds read low. activity change, % at 57.5 µM. 360,000 compounds, 4.7% hits. AID 743279; in the data active means activity change below about -50%; inconclusive means mostly about -30% to -49%
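Secreted IL-1B measured by AlphaLISA bead assay after 16 h compound exposure of THP-1 cells; compounds (final up to 57.5 uM) added 1 h before LPS (250 ng/mL) and ATP (1.25 mM) stimulation; lower signal means less secretion.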
uPA generation = cell surface uPA generation inhibition; Potency, µM (doses to about 38.3 µM), hits mostly inhibitors; 330,000 compounds, 0.31% hits; cell surface uPA generation assay, qHTS; active means well fitted inhibition curve with a large enough effect; inconclusive means small, poorly fitted or top-dose-only effect; inactive means no such curve, though single readings can be large or run the other way; tested in mouse RAW 264.7 cells; further: nearly all actives have a fitted effect of over 55% in size
HT1080-NT tox = kills 2HG-producing HT-1080-NT fibrosarcoma cells; HT-1080-NT fibrosarcoma viability, CellTiter-Glo ATP luminescence, 48 h; Potency, µM (highest dose often 46.1 µM), most hits filed as cytotoxic; 360,000 compounds, 1.6% hits; AID 686970;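 further: NT is the 2HG producing partner of a matched IDH1 knockdown line; nearly all actives have a fitted effect of over 55% in size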
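HT-1080-NT; 750 cells/well; 5% FBS RPMI; 48 h compound, 37 degrees C; CellTiter-Glo luminescence; curve fitting and curve-class assignment.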
TDP1 cell noCPT = qHTS for Inhibitors of human tyrosyl-DNA phosphodiesterase 1 (TDP1): qHTS in cells in absence of CPT; DT40 Tdp1-/- hTDP1 cells, no CPT, ATP luminescence, 48 h; AID 686978, 2013; Potency, µM (top dose mostly 46.2 µM), usual class: inhibitors; 420,000 compounds, 15% hits; further: nearly all actives have a fitted effect of over 55% in size
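Camptothecin absent (DMSO only). Human TDP1-complemented DT40 knockout cells, 400 cells/well, 37 °C for minimum 48 hr; ATP measured via CellTiter-Glo, 30 min dark incubation, luminescence.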
DT40 TDP1 CPT = growth inhibition of DT40 Tdp1-/-;hTDP1 cells with camptothecin (screen for TDP1 inhibitors); Potency, µM (series often up to 46.2 µM), actives largely listed as inhibitors; 420,000 compounds, 12% hits; chicken DT40 Tdp1-/-;hTDP1 cells + 20 nM CPT, ATP luminescence, 48 h; further: nearly all actives have a fitted effect of over 55% in size
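Chicken DT40 Tdp1-/- cells complemented with human TDP1, 400 cells/well, exposed to compounds plus 20 nM camptothecin for at least 48 h at 37 C; viability read as ATP content by CellTiter-Glo luminescence.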
Numbers stand for hits; - = inactive; ? = inconclusive; . = no result given; [ ] = dose if it differs, or a comment. Unless noted, the call rests on the fitted dose curve; in most records, active means well fitted curve in the direction sought with a large enough effect; inconclusive means small, poorly fitted or top-dose-only effect, or another doubt; inactive means no such curve, though single readings can be large; an effect the other way counts as inactive or inconclusive.

SMILES	HT1080 IDH1KD tx	IL1B secr inh	uPA generation	HT1080-NT tox	TDP1 cell noCPT	DT40 TDP1 CPT
CC(C)CC(N)c1csc(Nc2ccc(C(=O)c3ccccc3)cc2)n1 (stereo not drawn)	-	-59	.	?	16µM	?
COc1ccc(NS(=O)(=O)c2ccc(N3CCOCC3)c(N)c2)cc1	-	-	?	-	1.2µM	2.6µM
CC(C)c1cn(C2OC(COC(=O)c3ccccc3)C(OC(=O)c3ccccc3)C2OC(=O)c2ccccc2)c(=O)[nH]c1=O (stereo not drawn)	.	.	-	.	.	.
O=C(NC1CCCCC1)C(c1cccs1)N(C(=O)C(F)(F)F)c1ccccc1 (stereo not drawn)	-	-	-	-	-	?
Cc1ccc(CN(Cc2ccco2)C(=O)c2ccccc2Cl)o1	.	.	.	.	?	23µM
S=C(NCC1CCCCC1)Nc1ccc(Oc2ccccc2)cc1	-	-77	-	-	?	?
Cn1c(=O)c2cc(C(=O)NCCCN3CCN(c4ccccc4F)CC3)sc2c2ccccc21	.	.	.	.	3.66µM	3.66µM
Cc1cc(C)cc(NS(=O)(=O)c2ccc(-n3cccn3)cc2)c1	.	.	.	.	?	16.4µM
COc1ccc(CN(Cc2nc3ccccc3c(=O)[nH]2)C(=O)NC2CCCCC2)cc1	-	-58	-	-	-	-
O=[N+]([O-])c1ccccc1SNc1ccccc1	-	?	.	-	-	-
CNc1c2cccc(C)c2nc2c(C(=O)NCCN(C)C)cccc12	7.3µM	-117	-	?	0.18µM	0.18µM
COc1ccc(CCNCc2c(C(=O)O)c(C)n(Cc3c(F)cccc3Cl)c2C)cc1OC	.	.	.	.	-	-
CC(C)(C)c1ccc(S(=O)(=O)NC(=O)C2(C)CCN2C(=O)C2CC2)cc1 (stereo not drawn)	-	-	.	?	-	-
Cc1ccc(NC(=O)CC(C)S(=O)(=O)c2ccc3c(c2)NC(=O)CO3)cc1C (stereo not drawn)	-	-	-	-	?	?
Cc1ccc(N(CC(=O)NC(C)c2ccccc2)S(=O)(=O)c2c(C)n[nH]c2C)cc1 (stereo not drawn)	-	-	-	-	-	-
COc1ccccc1OC(=O)c1cc2ccccc2oc1=O	-	-	-	-	-	-
N#C/C(=C\c1ccc(Br)cc1)c1nc(-c2cc3cc(Br)ccc3oc2=O)cs1	.	.	.	.	-	-
O=C(N/N=C/c1c(O)n(-c2ccccc2Cl)c(=O)c2ccccc12)c1cccnc1	9.2µM	-	-	6.51µM	-	?
CCOc1ccc(CNC(=O)c2ccc3c(c2)N(CC)CCS3)cc1	-	-	-	-	?	?
Cc1ccc(C)c(N2CCN(C(=O)C3CCC3)CC2)c1	-	-	-	-	-	-
O=S(=O)(O)c1cc(I)c(O)c2ncccc12	.	.	.	.	21µM	21µM
Cc1cccc(-c2noc(CN(C)C(=O)c3ccoc3C)n2)c1	-	-	-	-	?	-
Cc1nc2cc(Oc3nc(NCCN(C)C)nc4ccsc34)ccc2s1	?	-	.	?	?	?
O=C(NCc1cccc2[nH]ccc12)C1CCC(=O)N(CCc2ccccc2)C1 (stereo not drawn)	-	-	-	-	-	-
CN(C)C(=O)CNC(=O)CN1C(=O)NC2(CCCc3sccc32)C1=O (stereo not drawn)	-	-64.7	-	-	-	-
SMILES	HT1080 IDH1KD tx	IL1B secr inh	uPA generation	HT1080-NT tox	TDP1 cell noCPT	DT40 TDP1 CPT
COc1ccc(-n2ccn(CC(=O)Nc3ccc(C)cc3C)c(=O)c2=O)cc1	.	.	.	.	-	-
CCCCCn1c(CNC(=O)c2ccc(F)cc2)nc2ccccc21	.	.	.	.	21µM	16µM
CC1=CC(C)(C)[N+](C)(C)c2ccccc21	-	-	-	-	?	?
O=C(Nc1ccccn1)C1CCN(c2ncnc3c2nc2n3CCCCC2)CC1	-	-	-	-	?	2.3µM
CCCc1nnc(NC(=O)Nc2ccccc2Cl)s1	.	.	.	.	?	-
Cc1ccc2nsnc2c1NC(=O)c1ccc(-c2cc(Cl)ccc2Cl)o1	-	-	-	16µM	?	?
COc1ccc(S(=O)(=O)Nc2ccc(-c3ccc4nncn4n3)cc2)c(OC)c1	?	-	-	?	10µM	9.2µM
Cn1c(=O)c2sccc2n2c(CCC(=O)NCc3ccccc3)nnc12	.	.	.	.	-	-
CCOC(=O)c1c(C)nc(-c2ccccc2)nc1N	-	-	-	-	-	-
COc1ccc(C(C(=O)NC(C)(C)C)n2c(-c3ccc(C(F)(F)F)cc3)nc3ccccc32)cc1 (stereo not drawn)	-	-	.	-	?	16µM
CCn1c(-c2ccccc2F)nc2cc(NC(C)=O)cc(C(=O)N(C)Cc3ccccn3)c21	.	.	.	.	-	-[9.04 µM]
N#Cc1nc(-c2ccco2)oc1N1CCN(c2cccc(Cl)c2)CC1	-	-62	-	-	-	?
O=C1NN(c2ccc(F)cc2)C(=O)/C1=C/c1cccs1	-	-51	.	-	-	-
COc1ccc(-c2c(C(=O)c3ccc(Br)cc3)[nH]c(N)c2C(=O)c2ccccc2)cc1OC	?	-	.	-	20.6µM	?
Nc1ncnc2c1ncn2[C@@H]1O[C@H](C(=O)Nc2ccc(C(=O)N3CCCCC3)cc2)[C@@H](O)[C@H]1O	-	-	.	-	-	-
CC(=O)c1ccccc1NC(=O)c1cc(S(=O)(=O)N2CCOCC2)ccc1N1CCCC1	-	-	-	-	21µM	?
CCOc1ccc(-n2c(-c3ccco3)nc3c(cnn3-c3ccc(C)cc3)c2=O)cc1	-	-	-	-	?	?
CCN1C(=O)[C@H]2[C@@H](c3ccc(OC)cc3)N[C@]3(CCCN(Cc4ccc(C)cc4)C3=O)[C@H]2C1=O	-	-	.	-	?	-
COc1ccc(C[C@H]2CN3C(=NC[C@@H]3Cc3ccc(O)cc3)N2CCNC(=O)c2ccc(C)c(Br)c2)cc1	?	-	-	?	13µM	13µM
COc1ccc(OCC(=O)Nc2cccc3ncccc23)cc1	-[9.24 µM]	-	-	-	-	?
CN(C)C(=O)CCc1ccc2c3c([nH]c2c1)[C@]1(C)[C@@H](C(=O)N2CCOCC2)C[C@H](CC(=O)NCC24CC5CC(CC(C5)C2)C4)C(=O)N1CC3	-	-	-	-	?	15µM
C=CCC[C@@H](CCCCC)OC(=O)/C=C/[C@H](O)[C@@H](O)C[C@@H](O)CC=C	?	-	.	?	16.4µM	?

High-throughput results from PubChem BioAssay.
